Columns and labels:
Test in all cases: fraction of microhomology deletions among edited reads; higher = more MH deletions
Conditions in all cases: mESC; 2uM; 72 h treatment, harvest day 5
[1] = compound: O=C(c1cccc(Cl)c1F)N1CCN(Cc2cccc(Nc3nccs3)n2)CC1
Rifapentine = compound: CO[C@H]1/C=C/O[C@@]2(C)Oc3c(C)c(O)c4c(O)c(c(/C=N/N5CCN(C6CCCC6)CC5)c(O)c4c3C2=O)NC(=O)/C(C)=C\C=C\[C@H](C)[C@H](O)[C@@H](C)[C@@H](O)[C@@H](C)[C@H](OC(C)=O)[C@@H]1C [Rifapentine]
[2] = compound: COc1ccccc1-c1cc(Nc2cccc(CS(N)(=O)=O)c2)ncn1
[3] = compound: C[C@@H]1CN(CC(=O)Nc2ccc3c(c2)Cc2cccc(-c4cc(=O)cc(N5CCOCC5)o4)c2S3)C[C@H](C)O1
[4] = compound: Cc1cc(C)nc(SCC(=O)Nc2ncc(Cc3cccc4ccccc34)s2)n1
[5] = compound: Cc1cccc(CC(=O)N2CCc3c2ccc(-c2cn(C)c4ncnc(N)c24)c3F)n1
[6] = compound: NC(=O)c1ccc2nc(-c3ccc(Oc4ccc(Cl)cc4)cc3)[nH]c2c1 [Chk 2 inhibitor II (BML-277)]
Tucidinostat (Chidamide) = compound: Nc1cc(F)ccc1NC(=O)c1ccc(CNC(=O)/C=C/c2cccnc2)cc1 [Tucidinostat (Chidamide)]
Pemetrexed = compound: Nc1nc2[nH]cc(CCc3ccc(C(=O)N[C@@H](CCC(=O)O)C(=O)O)cc3)c2c(=O)[nH]1 [Pemetrexed]
[7] = compound: Nc1ncnc2c1c(-c1cnc3[nH]ccc3c1)nn2C1CCCC1

Row | Target | fraction of microhomology deletions among edited reads [1] | fraction of microhomology deletions among edited reads (Rifapentine) | fraction of microhomology deletions among edited reads [2] | fraction of microhomology deletions among edited reads [3] | fraction of microhomology deletions among edited reads [4] | fraction of microhomology deletions among edited reads [5] | fraction of microhomology deletions among edited reads [6] | fraction of microhomology deletions among edited reads (Tucidinostat (Chidamide)) | fraction of microhomology deletions among edited reads (Pemetrexed) | fraction of microhomology deletions among edited reads [7]
1 | 23.0 AGAACAAAGCGCTCATATAACGATATGGGGGGTTATGGGGGGTTGAATTGCTTCAGCACGA | 0.856 | – | – | – | – | – | – | – | – | –
2 | 20.0 (DMSO control at this site: 1-bp insertion 0.349, MH deletion 0.138, edited 0.084) TACAGGTGTAGACTGGTTACGTGGCTGCGGAATTGACTGGTTACGTGGCTGCGGAATTTTG | 0.125 | 0.246 | 0.159 | 0.0478 | 0.203 | 0.191 | 0.203 | 0.215 | 0.263 | 0.133
3 | 7.0 (DMSO control at this site: 1-bp insertion 0.128, MH deletion 0.374, edited 0.098) TACTCAACCGAGACCTACGCGAACCGAAATCGTATGCCGGTGCGCAAGCAGGGCTGGCGTC | 0.394 | 0.414 | 0.393 | 0.324 | 0.45 | 0.441 | 0.38 | 0.427 | 0.536 | 0.425
4 | 26.0 (DMSO control at this site: 1-bp insertion 0.518, MH deletion 0.262, edited 0.026) AGGGCGCGCCCCACGCACTCTGCGGCAAGTCCCTCTGCGGCAAGTCCTCGGCCCGGAAGAC | 0.275 | 0.272 | 0.295 | 0.115 | 0.281 | 0.301 | 0.302 | 0.278 | 0.44 | 0.201
5 | 16.0 (DMSO control at this site: 1-bp insertion 0.172, MH deletion 0.29, edited 0.05) CGGACTGCACACATGGGTAGGATCGTGCACGCGAGGTAGGATCGTGCACGCGAAGTTATTC | 0.256 | 0.319 | 0.282 | 0.12 | 0.275 | 0.281 | 0.254 | 0.302 | 0.279 | 0.198
6 | 5.0 (DMSO control at this site: 1-bp insertion 0.214, MH deletion 0.567, edited 0.105) CGCTGACCCGAGACCTACGCGAACCGAAATCGGCGACCGGTGCGCAAGCAGGGCTGGCGTC | 0.537 | 0.578 | 0.519 | 0.353 | 0.571 | 0.568 | 0.58 | 0.526 | 0.565 | 0.512
7 | 39.0 (DMSO control at this site: 1-bp insertion 0.328, MH deletion 0.371, edited 0.204) CTGCACAGTCACTTAGGATAGGAGAAGATGATGTATAGGGTTTAGTGGGAGATGTTGCAAG | 0.32 | 0.414 | 0.303 | 0.105 | 0.361 | 0.372 | 0.372 | 0.287 | 0.407 | 0.286
8 | 40.0 (DMSO control at this site: 1-bp insertion 0.072, MH deletion 0.192, edited 0.189) GCGAATCAACTGTTCAACAACAGCAGCAGCCACCTGGAGGACTACAGTGGCCTGTCCGTGT | 0.137 | 0.211 | 0.146 | 0.0486 | 0.173 | 0.156 | 0.181 | 0.145 | 0.169 | 0.139
9 | 21.0 CGATTGAGAGTCAAACGGGCCAGAAAACTCCGGGAACGGGCCAGAAAACTCCGGGGCATGG | – | 0.216 | 0.183 | 0.0533 | 0.176 | – | 0.226 | 0.127 | 0.186 | 0.144
10 | 1.0 (DMSO control at this site: 1-bp insertion 0.521, MH deletion 0.323, edited 0.141) GTGTCACAGTGCACGAGTGACGGGATAATGTGCTGACAGGTAATTGATAGGCTTCCAACTT | 0.209 | 0.256 | 0.224 | 0.0962 | 0.248 | 0.227 | 0.243 | 0.215 | 0.342 | 0.163
11 | 3.0 (DMSO control at this site: 1-bp insertion 0.109, MH deletion 0.149, edited 0.09) TGCTAGCGCCCCCACAAAGCGGACCAGCCAGCACTATAGGGAATAAGGCCAACTTGCACCC | 0.193 | 0.188 | 0.178 | 0.0553 | 0.188 | 0.186 | 0.237 | 0.204 | 0.171 | 0.166
12 | 8.0 GCATGCGTGTTTTGGGACAATGTAGTATACATTTGGGAGGCTCTCAGCTTTTCCCAATAAA | – | – | – | – | 0.0765 | – | – | 0.0826 | 0.127 | 0.0866
13 | 15.0 GCGCCTCCAATGACCCAGTGGGATCCTACTCCATAATGGGATCCTGGGGATTCCTCGCTCC | – | 0.426 | – | – | 0.39 | – | – | 0.289 | – | –
14 | 33.0 (DMSO control at this site: 1-bp insertion 0.008, MH deletion 0.771, edited 0.112) CATTAAGAGCAGCTGCCGGCCCCCAAGTGGACAGAGCTGGCCCTGCTGATTCAACAGTGCA | 0.688 | 0.724 | 0.681 | 0.583 | 0.722 | 0.732 | 0.712 | 0.706 | 0.682 | 0.708
15 | 35.0 (DMSO control at this site: 1-bp insertion 0.01, MH deletion 0.72, edited 0.098) CCACTTTTAGAGAGGGTGAAAATCATCAGTTATCATCAGGGCAACAAATTGCTTTCTCCTA | 0.679 | 0.776 | 0.724 | 0.562 | 0.732 | 0.695 | 0.722 | 0.687 | 0.794 | 0.699
16 | 27.0 CCAGAATTAGAACATATCATCTGGACCCTTTTCCATCTGGACCCTTTTCCAGCACACCCTG | – | 0.214 | 0.156 | – | 0.104 | – | – | 0.174 | – | 0.105
17 | 17.0 (DMSO control at this site: 1-bp insertion 0.112, MH deletion 0.348, edited 0.058) CCATAGCGCGATAAATATGACGGCTCATCCTGTATGACGGCTCATCCTGTATCAACTGTCC | 0.409 | 0.43 | 0.378 | 0.243 | 0.444 | 0.409 | 0.35 | 0.38 | 0.474 | 0.39
18 | 22.0 (DMSO control at this site: 1-bp insertion 0.573, MH deletion 0.229, edited 0.045) CTGATGGTTGAAGGATTTAGCCGGGGTCCTAGACGCCGGGGTCCTAGACGAAAGGGCCACG | 0.0524 | 0.142 | 0.163 | 0.0591 | 0.188 | 0.0873 | 0.201 | 0.209 | 0.267 | –
19 | 19.0 (DMSO control at this site: 1-bp insertion 0.121, MH deletion 0.101, edited 0.057) TCTGCAGGGGTCGGAACCCGGGGGCTAGGGCTATCCCGGGGGCTAGGGCTATTAGCGAACC | 0.177 | 0.243 | 0.149 | 0.0547 | 0.209 | 0.212 | 0.207 | 0.188 | 0.187 | 0.202
20 | 43.0 (DMSO control at this site: 1-bp insertion 0.134, MH deletion 0.714, edited 0.104) AGTTTAACTTACTCCGGCCAAAAAAGAACTGCACCTCTGGAGCGGGTTAGTGGTGGTGGTA | 0.686 | 0.683 | 0.663 | 0.698 | 0.639 | 0.717 | 0.677 | 0.68 | 0.625 | 0.662

Source: the supplement of paper PMC8387472
